High-throughput results from PubChem BioAssay.
Menin MLL FP TR: inhibitors of human menin-MLL interaction, mutant MLL peptide | O00255 | Menin + Texas Red MLL mutant peptide, fluorescence polarization | Potency, µM (titrated, usually from 61.6 µM), most hits filed as inhibitors | 270,000 tested, 0.23% active; active = well fitted inhibition curve with a large enough effect in the polarisation, with a control signal flat, not every such curve was filed as active; inconclusive = small, poorly fitted or top-dose-only effect, or effect the other way, or a change in a side signal; inactive = no such curve, though single readings can be large or run the other way; the % refers to the polarisation
CXXC DNA block: inhibitors of human MLL CXXC domain-DNA interaction; 290,000 tested, 0.037% active; Potency, µM (top dose mostly 115 µM), usual class: inhibitors; MLL-CXXC / FITC-HOXA9 DNA fluorescence polarization; active = well fitted inhibition curve with a large enough effect in the polarisation, with a control signal flat, not every such curve was filed as active; inconclusive = small, poorly fitted or top-dose-only effect, or effect the other way, or a change in a side signal; inactive = no such curve, though single readings can be large or run the other way; the % refers to the polarisation
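Fluorescence polarization: 7 uM MLL-CXXC (stock) preincubated 5 min with compounds, then 50 nM fluorescein-HOX-A9 DNA (stock) added; 30 min ambient. Buffer 50 mM Tris-HCl pH 7.5, 50 mM NaCl, 1 mM DTT, 0.05% BSA.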
Menin MLL FP FL: inhibitors of human menin-MLL interaction, wild-type MLL peptide | Fluorescence polarization, fluorescein-MLL peptide displacement from menin | FP activity change, % at 61.4 µM | 290,000 tested, under 10 active | AID 1766; active = well fitted curve in the direction sought with a large enough effect in the polarisation, not every such curve was filed as active; inconclusive = small, poorly fitted or top-dose-only effect, or effect the other way, or a change in a side signal; inactive = no such curve, though single readings can be large or run the other way; the % refers to the polarisation
PINK1 modulator: PINK1 expression modulation; PINK1 immunofluorescence, high-content cytometry, 24 h; Potency, µM (top dose mostly 76.6 µM), most hits filed as activators; 410,000 tested, 0.2% active; AID 624263; active = well fitted activation curve with a large enough effect; inconclusive = small, poorly fitted or top-dose-only effect; cell line not stated here; also: nearly all actives have a fitted effect of over 65% in size
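PINK1 protein level read as immunofluorescence by microplate cytometer in a fixed, stained stable cell line after 24 h exposure to five compound concentrations, with CCCP as control.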
ClpP mod: qHTS Assay for Activators of ClpP. Potency, µM (highest dose often 57.5 µM). purified B. subtilis ClpP, FRET peptide cleavage, 20 min. ATP-dependent Clp protease proteolytic subunit (Bacillus subtilis (strain 168)), P80244. AID 651965, 2013. 340,000 tested, 1.9% active; active = well fitted falling curve with a large enough effect; inconclusive = small, poorly fitted or top-dose-only effect; inactive = no such curve, though single readings can be large or run the other way; also: the source files actives as falling curves though it sought activators and does not explain the sign; nearly all actives have a fitted effect of over 65% in size
Target sequence (P80244 whole entry, looked up): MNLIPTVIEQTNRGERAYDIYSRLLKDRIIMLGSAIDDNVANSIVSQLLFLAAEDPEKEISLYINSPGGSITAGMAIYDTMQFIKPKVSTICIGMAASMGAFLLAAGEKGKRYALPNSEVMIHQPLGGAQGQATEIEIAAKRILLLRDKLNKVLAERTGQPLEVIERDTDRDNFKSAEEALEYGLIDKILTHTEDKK
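Purified B. subtilis ClpP, 10 microg/mL final in Tris/HCl pH8 with KCl, BSA, glycerol and Tween-20, cleaved an Abz/nitrotyrosine-quenched decapeptide. Fluorescence (ex 320, em 430) was read at 0 and 20 min at room temperature. Delta was normalized to 5.8 microM ADEP and DMSO/no-enzyme controls.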
Epigenetic reg: epigenetic control regulation, reporter derepression; murine LDR cells, GFP reporter derepression, 30 h; Potency, µM (top dose mostly 53.9 µM), actives largely listed as activators; 280,000 tested, 0.2% active; AID 1865; active = well fitted activation curve with a large enough effect; inconclusive = small, poorly fitted or top-dose-only effect; also: nearly all actives have a fitted effect of over 60% in size
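Murine LDR cells bearing a silenced CMV-driven GFP reporter were exposed to compound for 30 h at 37 C. After PBS washes, GFP-positive cells (20-120 um objects) counted by laser-scanning microplate cytometry.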
Each line names hits and unclear results; the compound was inactive in the other large screens. Hits are enriched below; roughly 1.9% of the tested compounds scored in any of these assays.

COCCNC(=O)c1c[nH]c2ccc(S(=O)(=O)N3CCC4(CC3)OCCO4)cc2c1=O	ClpP mod 20µM
Oc1cc(-n2cccn2)c(O)cc1-n1cccn1	Menin MLL FP TR inconclusive, Menin MLL FP FL inconclusive, ClpP mod 28µM
CCOC(=O)c1[nH]c2ccc(OC)cc2c1NC(=O)CN1CCc2ccccc2C1	Menin MLL FP TR inconclusive, ClpP mod 16µM
O=C1c2cccc3cccc(c23)C(=O)N1CC1CCN(CC(O)COCc2ccc3c(c2)OCO3)CC1 (stereo unspecified)	ClpP mod 28µM
COc1cc(/C=C(\C#N)c2nc3ccc(C)cc3[nH]2)c([N+](=O)[O-])cc1OC	none
Cc1ccc(/C=C/C(=O)O)cc1S(=O)(=O)NCCCO	none
O=c1c2ccccc2[nH]c(=S)n1Cc1ccccc1	Menin MLL FP TR inconclusive (no result: ClpP mod, Epigenetic reg)
COc1nc(-c2ccccc2)ccc1-c1noc(COc2ccccc2)n1	ClpP mod 10µM
O=C1OCc2cc(NC(=O)C3CCCO3)ccc21 (stereo unspecified)	none
NC(=O)c1cccc(-c2ccnc3c2CC(C(=O)NCCc2ccccc2)O3)c1 (stereo unspecified)	none (no result: Menin MLL FP TR, CXXC DNA block, Menin MLL FP FL, Epigenetic reg)
CCS(=O)(=O)N1CCN(c2ccc(C(=O)NC3C4CC5CC(C4)CC3C5)cc2[N+](=O)[O-])CC1 (stereo unspecified)	ClpP mod 25µM
CCCNC(=O)Cn1c(=O)/c(=C\c2ccc(-c3ccc([N+](=O)[O-])cc3)o2)s/c1=C\C(=O)C(C)(C)C	Menin MLL FP TR 17.8µM, Menin MLL FP FL inconclusive, PINK1 modulator inconclusive, Epigenetic reg 0.199µM
COc1cc([N+](=O)[O-])cc(/C=C2/SC(=S)N(Cc3ccccc3)C2=O)c1O	Menin MLL FP TR inconclusive, Menin MLL FP FL inconclusive, PINK1 modulator 35µM (no result: Epigenetic reg)
O=C1NC(=O)c2cc(NC(=O)C3CCCO3)ccc21 (stereo unspecified)	ClpP mod 28.2µM
O=C(O)c1ccc2c(c1)C(=O)N(NC(=O)c1ccccc1)C2=O	Menin MLL FP FL inconclusive
CCCCOc1ccc(C(=O)NCC(=O)NCc2ccncc2)cc1	ClpP mod 32µM (no result: Menin MLL FP TR, CXXC DNA block, Menin MLL FP FL, Epigenetic reg)
COc1ccc(-c2ncccc2O)cc1	ClpP mod 25µM
CCOC(=O)N1CCC(NC(=O)c2ccc3c(c2)N(C)CCS3)CC1	ClpP mod 28.2µM
COc1nc(-c2ccccc2)ccc1-c1noc(-c2ccccc2)n1	Menin MLL FP FL inconclusive, ClpP mod inconclusive
COc1ccc2c(c1OC)C(=O)OC2Nc1nc2ccccc2s1 (stereo unspecified)	none (no result: Menin MLL FP TR)
CCOC(=O)c1oc2ccc(OC)cc2c1NC(=O)CN1CCN(C)CC1	ClpP mod 16µM
Cc1ccc(C(O)c2ncc(-c3ccc4ccccc4c3)[nH]2)c(C)c1 (stereo unspecified)	none (no result: Menin MLL FP TR, CXXC DNA block, Menin MLL FP FL, Epigenetic reg)
CSc1nnc(CNS(=O)(=O)c2ccc(F)cc2F)n1-c1ccccc1C	none (no result: Menin MLL FP TR, CXXC DNA block, Menin MLL FP FL, ClpP mod, Epigenetic reg)
COc1ccccc1-c1cc(C(F)(F)F)n2ncc(S(=O)(=O)c3ccccc3)c2n1	Menin MLL FP TR inconclusive, ClpP mod 28.2µM
CC(=O)/C=C/c1ccc2c(c1)S(=O)(=O)N(C1CCCC1)[C@H]2CC(C)=O	none (no result: Menin MLL FP TR, CXXC DNA block, Menin MLL FP FL, PINK1 modulator, Epigenetic reg)
COCCCNC(=O)/C(C#N)=C/c1c(N2CCN(c3ccc(OC)cc3)CC2)nc2c(C)cccn2c1=O	Menin MLL FP TR 28µM (no result: Epigenetic reg)
O=C1[C@@H]2C[C@@H]3C[C@H]1C[C@@](O)(C3)C2	none (no result: PINK1 modulator, ClpP mod, Epigenetic reg)
CCCOc1ccc(-c2nc(OCC)c3ccccc3n2)cc1	ClpP mod 32µM
COc1ccc(OCCN(C)Cc2c(O)ccc3ccccc23)cc1	none (no result: ClpP mod, Epigenetic reg)
CCCCCCCCCCCC[n+]1ccc(C)c2ccccc21	none (no result: Menin MLL FP TR, CXXC DNA block, Menin MLL FP FL, PINK1 modulator, Epigenetic reg)
Cc1cccc(NC(=O)/C=C/c2ccc([N+](=O)[O-])s2)c1	Menin MLL FP FL inconclusive, Epigenetic reg 7.1µM
COC(=O)c1ccc(-c2ccco2)n1Cc1cc(C)ccc1C	ClpP mod 32µM
COc1ccc(-c2nn3c(=O)cc(CN4CCN(C(=O)/C=C/c5ccccc5)CC4)nc3s2)cc1	Epigenetic reg inconclusive (no result: Menin MLL FP TR, CXXC DNA block, Menin MLL FP FL)
CCOC(=O)c1[nH]c2ccc(OC)cc2c1NC(=O)CN1CCC2(CC1)OCCO2	ClpP mod 14µM
